The values below come from PubChem BioAssay.

Structures are written as SMILES. Calls of active or inactive are those of the source.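 Rule for the calls, unless noted: active = inhibition at or above 50% at 10 µM; inactive = inhibition below 50%.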

A short description of assay [1]: inhibitors of TNFa-induced NFkB p65 translocation, primary screen, imaging, HUVEC, MLSMR starter and 10KST1 sets (AID 438;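 active = inhibition above 20% together with a positive visual image hit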;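 note: compound added about 3h40 before a 20 min TNFalpha stimulation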;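 for inhibition: signal is the nuclear over cytoplasmic p65 intensity ratio per well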). The settings on record: HUVEC TNFa-induced p65 nuclear translocation; cell count: measured here: nuclei count (cytotoxicity indicator), at 2.08 µM; inhibition: at 2 µM, stronger effect = higher value, 0% TNFa-plus-vehicle, 100% no-TNFa wells.
Assay [2] is described as follows: reduction of polyQ htt aggregates in cells – imaging, exon1htt(103Q)mCFP cells, high-content imaging, primary screen (AID 483;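 active = visual image review flags a hit and inhibition of aggregation exceeds 20%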;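 note: compound exposure lasted 3 days before fixation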;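 for nuclei count: percent of the per-plate median nuclei count of sample wells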). The settings on record: exon1htt(103Q)mCFP cell line, aggregate imaging, at 2 µM; inhibition of aggregation: stronger effect = higher value; nuclei count: measured here: cell count, toxicity.
Assay [3] in a line: endothelial E-selectin expression blockers – imaging, HUVEC, immunofluorescence, MLSMR starter and 10KST1 sets, primary screen (AID 487;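 active = visually confirmed hit in the image check and inhibition above 20%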;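 for inhibition: signal is fraction of cell area covered by stained E-selectin grains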;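 for nuclei count: 100% = median nuclei count of all wells on the same plate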). The settings on record: HUVEC TNFalpha-induced E-selectin immunofluorescence imaging, at 2 µM; inhibition: stronger effect = higher value; nuclei count: measured here: cell number, toxicity.
In assay [4] the target is Voltage-gated potassium channel subunit beta-2 (Rattus norvegicus) (UniProt P62483). In words: inhibitors of rat Kvbeta2 reductase activity – biochemical, NADPH fluorescence, primary screen (AID 622;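 active = fluorescence slope higher than the sample average by over 3 SD, cut at about -0.22 in these data, passing the limit was not always enough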;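 note: slope of raw intensity against log time taken from 70 to 1610 s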). The conditions noted are these: recombinant KvBeta, 4-cyanobenzaldehyde reduction, at 10 µM, stronger effect = higher value.
Voltage-gated potassium channel subunit beta-2 (Rattus norvegicus), sequence (P62483 whole entry, looked up): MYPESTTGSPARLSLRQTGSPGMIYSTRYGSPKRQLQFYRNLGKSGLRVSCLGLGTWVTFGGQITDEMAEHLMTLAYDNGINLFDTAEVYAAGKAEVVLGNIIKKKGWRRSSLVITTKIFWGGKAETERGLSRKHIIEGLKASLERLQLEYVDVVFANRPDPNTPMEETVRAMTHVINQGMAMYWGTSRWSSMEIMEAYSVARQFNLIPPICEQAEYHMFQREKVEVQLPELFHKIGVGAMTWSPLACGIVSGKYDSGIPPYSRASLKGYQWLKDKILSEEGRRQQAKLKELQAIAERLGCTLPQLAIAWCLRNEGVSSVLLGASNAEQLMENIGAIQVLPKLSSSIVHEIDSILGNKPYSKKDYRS
Assay [5] shares this target. In words: enhancers of rat Kvbeta2 NADPH turnover – biochemical, NADPH fluorescence, primary screen (AID 623;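 active = NADPH fluorescence slope more negative than the mean of all samples by about 3 SD, 99.7% confidence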;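 note: fluorescence intensity change per second fitted from 20 to 320 s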). The settings on record: Recombinant KvBeta, NADPH fluorescence decrease slope, 10 min; at 10 µM; stronger effect = lower value.
Assay [6] addresses Alpha-2C adrenergic receptor (Homo sapiens) (UniProt P18825). In words: compounds altering alpha2C-coupled GIRK flux – cell-based, HEK293 alpha2C/GIRK1/2, thallium flux, primary screen (AID 624;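 active = fluorescence slope after compound addition differing from the mean of all screened samples at 99.7% confidence, in either direction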;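 note: slope of fluorescence ratio to pre-addition baseline per second over 15 to 24 s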). The conditions noted are these: thallium flux BTC fluorescence, at 10 µM, actives lie on both sides.
Assay [7] in a line: blockers of RIG-like receptor reporter activation – cell-based, Sendai virus stimulus, luciferase, 10K MLSCN set, TLR/RLR signaling modifier project, primary screen (AID 602276).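 Note: firefly luciferase from ISG56 promoter only with Renilla not read in this screen; 0% = Sendai virus plus DMSO and 100% = medium plus DMSO without virus.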 The settings on record: HEK293 RL24 IRF3 luciferase reporter, at 10 µM, stronger effect = higher value. Background: In a reporter assay the amount or activity of a reporter protein is the signal.
Assay [8] in a line: TLR3 IRF3 reporter activation blockers – cell-based, poly I:C stimulus, luciferase, 10K MLSCN set, primary screen (AID 602277;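 active = inhibition of the reporter signal at or above 50%; inactive = inhibition below 50%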). The settings on record: HEK293-TLR3 RL24 IRF3 luciferase reporter, at 10 µM, stronger effect = higher value.

What is called inhibition is the drop in the measured response relative to a control, in per cent.

Alpha-2C adrenergic receptor (Homo sapiens), sequence (P18825 whole entry, looked up): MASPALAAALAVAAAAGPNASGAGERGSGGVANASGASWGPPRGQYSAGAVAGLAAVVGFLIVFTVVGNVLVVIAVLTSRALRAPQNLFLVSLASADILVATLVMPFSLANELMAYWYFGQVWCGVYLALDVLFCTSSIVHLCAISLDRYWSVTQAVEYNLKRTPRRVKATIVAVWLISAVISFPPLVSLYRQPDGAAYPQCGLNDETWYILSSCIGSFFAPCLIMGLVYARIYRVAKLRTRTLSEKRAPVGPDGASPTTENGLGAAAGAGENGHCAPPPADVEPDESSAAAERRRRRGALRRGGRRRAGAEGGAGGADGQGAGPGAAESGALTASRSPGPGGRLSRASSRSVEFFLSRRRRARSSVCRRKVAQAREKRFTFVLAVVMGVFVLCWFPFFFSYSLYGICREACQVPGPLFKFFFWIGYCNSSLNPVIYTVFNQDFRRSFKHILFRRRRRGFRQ

Consider `CCOC(=O)c1ccc(N2C(=O)CC(N3CCN(C/C=C/c4ccccc4)CC3)C2=O)cc1` (stereo not drawn), for which the cell count in assay [1] worked out at 375. The inhibition was -4.9% (inactive) in assay [1], -52.6% (inactive) in assay [3], 9.04% (inactive) in assay [7] and 16.7% (inactive) in assay [8]. For the same compound, in assay [2], the inhibition of aggregation is -10.3% (inactive). For the same compound, the nuclei count in assay [2] was 103%; in assay [3] it was 125%. The fluorescence slope in assay [4] was -0.39 (inactive). The NADPH fluorescence slope in assay [5] is 1.2e-05 (inactive). Besides, in assay [6], the slope is 0.008 (inactive).

As for `COCC(=O)N(Cc1cc2cc(OC)ccc2[nH]c1=O)c1ccccc1`, the cell count in assay [1] was 412. Also, the inhibition in assay [1] is 4.3% (inactive); in assay [3], -47.1% (inactive); in assay [7], 5.46% (inactive); in assay [8], 19% (inactive). Besides, in assay [2], the inhibition of aggregation was 1.5% (inactive). Also, the nuclei count in assay [2] was 106%; in assay [3], 113%. Besides, the fluorescence slope in assay [4] was -0.453 (inactive). For the same compound, in assay [5], the NADPH fluorescence slope was -5.4e-05 (inactive). The slope in assay [6] is 0.00281 (inactive).

Consider `CCOc1ccc(N(C(C)=O)C2C=CS(=O)(=O)C2)cc1` (stereo not drawn), for which the cell count in assay [1] was determined as 610. Also, the inhibition in assay [1] is -0.2% (inactive); in assay [3], -4% (inactive); in assay [7] it was 3.45% (inactive); in assay [8], 19.5% (inactive). Also, in assay [2], the inhibition of aggregation is -4.3% (inactive). Also, the nuclei count in assay [2] was 104%; in assay [3] it was 139%. In assay [4], the fluorescence slope was -0.496 (inactive). Also, in assay [5], the NADPH fluorescence slope was -1.8e-05 (inactive). In addition, in assay [6], the slope was 0.00613 (inactive).

Take `Cc1ccc2nc(NC(=O)C3CCCN(S(=O)(=O)c4cnc[nH]4)C3)sc2c1` (stereo not drawn): the cell count in assay [1] amounted to 567. Further, the inhibition in assay [1] was 6.9% (inactive); in assay [3] it was -42.7% (inactive); in assay [7], -43.1% (inactive); in assay [8] it was -79.3% (inactive). In addition, in assay [2], the inhibition of aggregation was -11.1% (inactive). Moreover, the nuclei count turned out to be 106% in assay [2] and 113% in assay [3]. Also, the fluorescence slope in assay [4] was -0.553 (inactive). In addition, the NADPH fluorescence slope in assay [5] was -6.7e-06 (inactive). Also, the slope in assay [6] is 0.00608 (inactive).

`O=C(Nc1ccc2c(c1)OCO2)C(c1ccc(Cl)cc1)N1CCN(C(=O)c2ccco2)CC1` (stereo not drawn): the cell count in assay [1] is 359. Also, the inhibition is -2.1% (inactive) in assay [1], -43.9% (inactive) in assay [3], 20.6% (inactive) in assay [7] and 28.1% (inactive) in assay [8]. Further, the inhibition of aggregation in assay [2] was -23.2% (inactive). Further, the figures for the nuclei count in assay [2] and in assay [3] were 102% and 110%, respectively. Also, the fluorescence slope in assay [4] was -0.47 (inactive). The NADPH fluorescence slope in assay [5] was -3.7e-05 (inactive). For the same compound, the slope in assay [6] was 0.00661 (inactive).

`COc1cccc(NC(=O)N2CCCC2C(=O)NC(C)C)c1` (stereo not drawn): in assay [1], the cell count came to 436. Further, the inhibition was 1.5% (inactive) in assay [1], -49.5% (inactive) in assay [3], 10.9% (inactive) in assay [7] and 13.7% (inactive) in assay [8]. The inhibition of aggregation in assay [2] was -4.5% (inactive). Besides, the nuclei count in assay [2] worked out at 121%; in assay [3], 114%. Further, the fluorescence slope in assay [4] is -0.601 (inactive). In assay [5], the NADPH fluorescence slope was -2.2e-05 (inactive). In assay [6], the slope is 0.00309 (inactive).

Turning to `Cc1ccc(CSC2=NCCN2C(=O)C2CC2)cc1`, the cell count in assay [1] came to 221. The inhibition was -0.8% (inactive) in assay [1], -26.8% (inactive) in assay [3], 11% (inactive) in assay [7] and 11.8% (inactive) in assay [8]. Moreover, in assay [2], the inhibition of aggregation was 7.2% (inactive). Further, the nuclei count in assay [2] came to 100%; in assay [3] it was 107%. Further, the fluorescence slope in assay [4] was -0.604 (inactive). Also, in assay [5], the NADPH fluorescence slope was -2e-05 (inactive). The slope in assay [6] is 0.00584 (inactive).

Regarding `CCN(CC)CCn1c2ccccc2c2nc(C)sc21`, in assay [1], the cell count turned out to be 613. Also, the inhibition in assay [1] was -3.3% (inactive); in assay [3], 34% (inactive); in assay [7], 16.1% (inactive); in assay [8], 21.2% (inactive). For the same compound, the inhibition of aggregation in assay [2] is -5% (inactive). The values for the nuclei count in assay [2] and in assay [3] were 98.7% and 86.3%, respectively. The fluorescence slope in assay [4] was -0.622 (inactive). In assay [5], the NADPH fluorescence slope was -3.9e-06 (inactive). Besides, the slope in assay [6] was 0.00718 (inactive).

With `Cc1nc(N2CCc3ccccc32)[nH]c(=O)c1CCC(C)C`, the cell count in assay [1] is 345. Moreover, the inhibition in assay [1] was -1.1% (inactive); in assay [3], -114% (inactive); in assay [7] it was 0.138% (inactive); in assay [8], 3.18% (inactive). Further, the inhibition of aggregation in assay [2] is -19.6% (inactive). Moreover, the values for the nuclei count in assay [2] and in assay [3] were 112% and 135%, respectively. Moreover, the fluorescence slope in assay [4] was -0.439 (inactive). In addition, the NADPH fluorescence slope in assay [5] was -4.2e-05 (inactive). The slope in assay [6] was 0.00282 (inactive).

On to `C=CCOc1ccc(/C=N/n2cncn2)cc1OC`, for which the cell count in assay [1] came to 517. The inhibition in assay [1] is -8.8% (inactive); in assay [3], -39.8% (inactive); in assay [7] it was -10.2% (inactive); in assay [8], 5.53% (inactive). For the same compound, the inhibition of aggregation in assay [2] is 23.9% (inactive). Moreover, the nuclei count was 76.3% in assay [2] and 81.6% in assay [3]. Moreover, the fluorescence slope in assay [4] is -0.58 (inactive). The NADPH fluorescence slope in assay [5] was 2.1e-05 (inactive). Besides, in assay [6], the slope was 0.00496 (inactive).

With `CCOC(=O)C1(CC)NC(c2cccc(F)c2)C2C(=O)N(CC)C(=O)C21` (stereo not drawn), the cell count in assay [1] amounted to 567. For the same compound, the inhibition is -7.7% (inactive) in assay [1], -6.6% (inactive) in assay [3], 12.4% (inactive) in assay [7] and 16.3% (inactive) in assay [8]. In assay [2], the inhibition of aggregation is 21.4% (inactive). Moreover, the nuclei count is 93.8% in assay [2] and 70.2% in assay [3]. Besides, in assay [4], the fluorescence slope is -0.476 (inactive). For the same compound, the NADPH fluorescence slope in assay [5] is -0.00018 (inactive). Also, in assay [6], the slope was 0.00451 (inactive).

As to `COc1cc(Cl)c(C)cc1NC(=O)COC(=O)c1cnc(C)cn1`, the cell count in assay [1] amounted to 345. In addition, the inhibition was 3.8% (inactive) in assay [1], -118% (inactive) in assay [3], -3.59% (inactive) in assay [7] and 12.5% (inactive) in assay [8]. Further, the inhibition of aggregation in assay [2] was 16.5% (inactive). Moreover, the nuclei count in assay [2] worked out at 95.2%; in assay [3], 110%. The fluorescence slope in assay [4] was -0.51 (inactive). Further, in assay [5], the NADPH fluorescence slope was 3.8e-05 (inactive). In assay [6], the slope is 0.00519 (inactive).

With `COc1ccc(-n2c(=O)c3c4c(sc3n3c(C)nnc23)CCCC4)cc1`, the cell count in assay [1] turned out to be 415. Besides, the inhibition in assay [1] was 3.3% (inactive); in assay [3], -7.4% (inactive); in assay [7], 4.81% (inactive); in assay [8] it was 19.4% (inactive). Moreover, the inhibition of aggregation in assay [2] is 4.3% (inactive). The nuclei count in assay [2] stood at 100%; in assay [3], 116%. Also, the fluorescence slope in assay [4] was -0.35 (inactive). Further, the NADPH fluorescence slope in assay [5] is -2.4e-05 (inactive). Also, in assay [6], the slope was 0.00664 (inactive).
